Laboratory results published in PubChem BioAssay AID2289 (National Center for Advancing Translational Sciences (NCATS), 2010).
The whole screen tested about 340,000 compounds, of which about 3,300 (0.97%) were called active. Not shown: some 9% with an inconclusive outcome. Calls come from the whole dose curve; as a rule, active = well fitted inhibition curve with a large enough effect; inconclusive = small, poorly fitted or top-dose-only effect, or effect the other way; inactive = flat fitted curve, though single readings scatter. The list shows a part of the results.

Experiment: qHTS Assay for Modulators of miRNAs and/or Inhibitors of miR-21; note: nearly all actives have a fitted effect of over 55% in size
Conditions: HeLa miR-21-FLuc reporter, luciferase luminescence, 48 h; actives lower the signal
Outline: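 HeLa cells endogenously expressing miR-21, stably carrying CMV-driven firefly luciferase with a downstream miR-21 binding site, 2000 cells/well. Titrations up to approximately 40 uM, 48 hours; luciferase luminescence read.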
Potency is the fitted concentration of half-maximal effect.

Potency, active:
CCOC(=O)c1c(C)oc2c1c(CN1CCN(CCO)CC1)c(O)c1ccccc12 10.4 µM
CCOC(=O)c1c(C)oc2c1c(CN1CCN(C(=O)OCC)CC1)c(O)c1ccccc12 14.7 µM
CCOC(=O)c1c(C)oc2c1cc(O)c1ccccc12 5.21 µM
CCOC(=O)c1c(C)oc2c1c1c(c3ccccc32)OCN(CCCC(=O)O)C1 10.4 µM
Oc1ccc(Nc2ncnc3c2oc2ccccc23)cc1 13.1 µM
COc1ccccc1Nc1ncnc2c1oc1ccccc12 14.7 µM
Oc1cccc(Nc2ncnc3c2oc2ccccc23)c1 5.21 µM
c1ccc(Nc2ncnc3c2oc2ccccc23)cc1 7.36 µM
c1ccc2c(c1)oc1c(Nc3ccc4c(c3)OCO4)ncnc12 1.65 µM
C=C1SC(=Nc2ccccc2Cl)N(C(=O)c2sc3ccccc3c2Cl)C1(C)C 13.1 µM
O=C(Nc1ccon1)c1sc2cc(F)ccc2c1Cl 1.65 µM
O=C(NC1=NCCS1)c1sc2cc(F)ccc2c1Cl 0.736 µM
CC(C)Cc1cc(C(=O)NCCc2ccccc2)no1 2.33 µM
CC(C)c1cc(C(=O)NCCc2ccccc2)no1 2.33 µM
CCCc1cc(C(=O)NCCc2ccccc2)no1 4.14 µM
Brc1ccc(C2=NC(Cc3ccccc3)CO2)cc1 (stereo unspecified) 14.7 µM
OC(COc1ccc2ccccc2c1Cl)CN1CCOCC1 (stereo unspecified) 10.4 µM
COc1ccc(C(=O)c2oc3ccc(OC)cc3c2N)cc1 7.36 µM
Nc1c(C(=O)c2ccccc2)oc2ccc(Br)cc12 2.61 µM
COc1ccc2oc(C(=O)c3ccccc3)c(N)c2c1 1.17 µM
Cc1cc(NC(=O)c2cccc(COc3ccc(Br)cc3)c2)no1 1.04 µM
COc1ccc(OCc2cccc(C(=O)N3CCCC3)c2)cc1 1.47 µM
CC1CN(C(=O)c2cccc(COc3ccc(Br)cc3)c2)CC(C)O1 (stereo unspecified) 2.93 µM
COc1ccc(OCc2cccc(C(=O)Nc3ccc(CN4CCCCC4)cc3)c2)cc1 2.07 µM
CCOc1ccc(N=C(C)C2=C(O)c3ccccc3C2=O)cc1 1.17 µM
COc1ccccc1N1CCN(c2nc3ccccn3c(=O)c2C=O)CC1 18.5 µM
O=Cc1c(N2CCN(c3ccccc3)CC2)nc2ccccn2c1=O 16.5 µM
O=C(/C=C/c1ccc(Cl)cc1Cl)N1CCc2ccccc21 0.521 µM
Cc1ccc(/C=C/C(=O)N2CCc3ccccc32)o1 2.93 µM
O=c1c(-c2ccc(O)cc2)coc2cc(OC3OC(CO)C(O)C(O)C3O)cc(O)c12 (stereo unspecified) 2.61 µM
CCN1CCN(c2cc3c(nn2)Oc2ccccc2N3C)CC1 7.36 µM
CCC(=O)Nc1ccc(N2CCC(C)CC2)cc1 18.5 µM
CC1CCN(c2ccc(NC(=O)c3ccc(Br)o3)cc2)CC1 0.656 µM
Cc1c(Cl)cccc1Nc1nc(N)nc(CSc2ncccn2)n1 16.5 µM
Cc1ccccc1Nc1nc(N)nc(CSc2ccc(F)cc2)n1 1.31 µM
Cc1ccccc1Nc1nc(N)nc(CSc2ccccc2)n1 0.656 µM
Nc1nc(CSc2ccccc2)nc(N2CCCCC2)n1 6.56 µM
CN1C(=O)/C(=C\c2cc(Br)cs2)c2ccccc21 16.5 µM
Cc1nn(-c2ccccc2)c(N)c1N=Nc1ccc2ccccc2c1 4.65 µM
Cc1nn(-c2ccccc2)c(N)c1N=Nc1cccnc1 11.7 µM
Cc1cccc(N=Nc2c(C)nn(-c3ccccc3)c2N)c1C 7.36 µM
Cc1snc2sc(C(=O)c3ccc(F)cc3)c(N)c12 5.21 µM
Cc1cccc(C)c1OCC(=O)Nc1cccc(C(=O)O)c1 1.85 µM
CC(=O)c1cccc(NC(=O)COC(=O)c2ccccc2C)c1 5.85 µM
O=C(Nc1ccccc1Cl)c1csc(-c2cccnc2)n1 13.1 µM
CC(C)C(=O)Nc1ccc(-c2csc(-c3ccccc3)n2)cc1 2.33 µM
CC(=O)Nc1ccc(-c2csc(-c3cccnc3)n2)cc1 1.17 µM
CC(C)C(=O)Nc1ccc(C(=O)c2ccccc2)cc1 7.36 µM
CC(C)C(=O)Nc1ccc(-c2nnc(-c3ccccc3)o2)cc1 0.261 µM
COC(=O)c1ccsc1NC(=O)CCc1ccccc1 7.36 µM
c1cncc(-c2nc(-c3ccc4c(c3)OCO4)cs2)c1 1.65 µM
COc1ccc2cc(-c3csc(-c4cccnc4)n3)ccc2c1 3.29 µM
COc1ccc(-c2csc(-c3cccnc3)n2)cc1C 3.69 µM
CC(=O)c1ccc(N=Nc2ccc(N(C)C)cc2)cc1 0.293 µM
CN(C)c1ccc(N=Nc2ccc(S(N)(=O)=O)cc2)cc1 1.17 µM
O=C(c1cc(-c2ccc(Br)cc2)on1)N1CCOCC1 0.585 µM
O=C(c1cc(-c2ccc(Br)cc2)on1)N1CCCCCC1 0.927 µM
c1ccc(-c2noc(-c3ccc4c(c3)OCO4)n2)cc1 0.293 µM
COc1cccc(-c2noc(-c3ccc4c(c3)OCO4)n2)c1 0.261 µM
COc1cc(/C=N/NC(=S)NC2CC3CCC2C3)ccc1O (stereo unspecified) 7.36 µM
N=c1oc2ccccc2cc1C(=O)Nc1cccc(F)c1 0.165 µM
Cc1ccc2nc(-c3ccc(NC(=O)CN4C(=O)c5ccccc5C4=O)cc3)sc2c1 1.65 µM
COc1ccc(N/C=C\C(=O)c2ccc3c(c2)OCO3)cc1OC 14.7 µM
Nn1c(SCc2ccccc2)nc2ccccc21 4.14 µM
COc1cc(NC(=O)c2c(OC)cccc2OC)ccc1NC(=O)c1cc2ccccc2o1 5.21 µM
CC(C)C(=O)Nc1nc2c(s1)CC(C(C)(C)C)CC2 (stereo unspecified) 2.07 µM
Cc1cc(N)n2ncc(-c3ccccc3)c2n1 3.29 µM
CNC(C)C#Cc1ccc2c(=O)c3c(OC)cccc3oc2c1 (stereo unspecified) 3.69 µM
Cc1ccc(S(=O)(=O)/N=C(/NNC(=O)c2cccc(Cl)c2)c2ccccc2)cc1 1.85 µM
COc1ccccc1NC(=O)c1cc2ccc3cccnc3c2[nH]1 2.33 µM
O=C(Nc1ccccc1)Nc1ccc2ccccc2c1 2.93 µM
COc1ccccc1NC(=O)c1cc2ccccc2o1 2.93 µM
CC(=O)NCCC1CCCCN1C(=O)c1cc(COc2cc(C)ccc2C)on1 (stereo unspecified) 7.36 µM
CC(=O)N(c1nnc(-c2cccc(C)c2)s1)C1CCCC1 8.26 µM
c1cnc2c(SCc3ccc(-c4nnco4)cc3)cccc2c1 13.1 µM
CN(C)c1ccc(/C=N\Nc2ccccn2)cc1 0.521 µM
Clc1ccc(Cc2nnc(-c3cccs3)o2)cc1 18.5 µM
CCOC(=O)c1cnc(SCCc2ccccc2)nc1N 1.65 µM
Cc1ccsc1/C=N\NC(=O)c1cc(C(C)(C)C)[nH]n1 4.14 µM
O=C(c1cc2ccccc2oc1=O)N1CCOCC1 16.5 µM
COc1ccc2nc(SCC(=O)C(C)(C)C)[nH]c2c1 6.56 µM
O=C(O)c1ccc(N/N=C/c2ccc(-c3ccc(Br)cc3)o2)cc1 5.85 µM
Nc1ccc(N=Nc2ccccc2Cl)c(N)n1 2.07 µM
COc1ccc(C(=O)NCCc2c[nH]c3ccccc23)cc1 3.29 µM
Fc1ccc(Nc2ccc(-c3ccc(F)cc3)nn2)cc1 3.29 µM
O=C(CCN1C(=O)c2ccccc2C1=O)Nc1ccc(-c2nc3ccccc3s2)cc1 0.261 µM
COc1ccc2oc(=O)c(C(=O)N3CCN(c4ccccc4C)CC3)cc2c1 2.07 µM
BrCCOCCOc1ccc2ccccc2c1 18.5 µM
O=C(/C=C\Nc1ccc2c(c1)OCO2)c1ccc(Cl)s1 0.464 µM
Brc1ccc(-c2csc(NC3=NCCCCC3)n2)cc1 10.4 µM
CN(CC(=O)NCCc1ccccc1)Cc1ccco1 14.7 µM
N#Cc1ccccc1OCC(=O)Nc1ccc2c(c1)OCCCO2 2.61 µM
O=C(NN/C(=N/S(=O)(=O)c1ccc(Cl)cc1)c1ccccc1)c1cccc(Cl)c1 2.07 µM
O=C(Nc1ccc2c(c1)OCO2)N1CCCc2ccccc21 13.1 µM
CC1=NN(C(N)=S)C(=O)C1N=Nc1ccc(C)c(Br)c1 (stereo unspecified) 1.47 µM
CCOC(=O)c1cccnc1SCc1cc(=O)n2ccccc2n1 13.1 µM
CCOc1ccc(/C=C/C2=NNC(=O)CC2)cc1 5.85 µM
C=C(C)C1Cc2cc3ccc(=O)oc3cc2O1 (stereo unspecified) 16.5 µM
COc1ccc(/C(N)=N/OC(=O)C2CCCCC2)cc1 4.65 µM
O=C(COc1ccccc1Br)Nc1ccc2c(c1)OCCCO2 0.927 µM
O=C(NCc1ccco1)c1cc(-c2cccs2)on1 5.85 µM
COc1cc(/C=C2/C(=O)ON=C2C)ccc1OCc1cccc(F)c1 10.4 µM
O=C(CSc1ccc(-c2ccccc2)nn1)c1ccccc1 16.5 µM
CCOc1ccc(/C=N/NC(=O)c2ccoc2C)cc1OC 7.36 µM
COc1ccc(NC(=O)c2cc3ccccc3o2)c(OC)c1 0.585 µM
CCC(C)c1ccc(OCc2ccc(C(=O)O)o2)cc1 (stereo unspecified) 0.233 µM
